# Test results published in PubChem BioAssay AID488969 (Vanderbilt High Throughput Screening Facility, 2010).
# Over roughly 110,000 compounds, “z-score” has its median near -0.1; the highest 2% begin near 2. Only a selection was taken, and the highest values are over-represented in it overall. The source made the active and inactive calls.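 Rule for the calls: active = z-score in the third read window above 3 or below -3; inactive = the rest.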
# Biological target: Metabotropic glutamate receptor 8 (Rattus norvegicus) (UniProt P70579)
# Sequence (P70579 whole entry, looked up): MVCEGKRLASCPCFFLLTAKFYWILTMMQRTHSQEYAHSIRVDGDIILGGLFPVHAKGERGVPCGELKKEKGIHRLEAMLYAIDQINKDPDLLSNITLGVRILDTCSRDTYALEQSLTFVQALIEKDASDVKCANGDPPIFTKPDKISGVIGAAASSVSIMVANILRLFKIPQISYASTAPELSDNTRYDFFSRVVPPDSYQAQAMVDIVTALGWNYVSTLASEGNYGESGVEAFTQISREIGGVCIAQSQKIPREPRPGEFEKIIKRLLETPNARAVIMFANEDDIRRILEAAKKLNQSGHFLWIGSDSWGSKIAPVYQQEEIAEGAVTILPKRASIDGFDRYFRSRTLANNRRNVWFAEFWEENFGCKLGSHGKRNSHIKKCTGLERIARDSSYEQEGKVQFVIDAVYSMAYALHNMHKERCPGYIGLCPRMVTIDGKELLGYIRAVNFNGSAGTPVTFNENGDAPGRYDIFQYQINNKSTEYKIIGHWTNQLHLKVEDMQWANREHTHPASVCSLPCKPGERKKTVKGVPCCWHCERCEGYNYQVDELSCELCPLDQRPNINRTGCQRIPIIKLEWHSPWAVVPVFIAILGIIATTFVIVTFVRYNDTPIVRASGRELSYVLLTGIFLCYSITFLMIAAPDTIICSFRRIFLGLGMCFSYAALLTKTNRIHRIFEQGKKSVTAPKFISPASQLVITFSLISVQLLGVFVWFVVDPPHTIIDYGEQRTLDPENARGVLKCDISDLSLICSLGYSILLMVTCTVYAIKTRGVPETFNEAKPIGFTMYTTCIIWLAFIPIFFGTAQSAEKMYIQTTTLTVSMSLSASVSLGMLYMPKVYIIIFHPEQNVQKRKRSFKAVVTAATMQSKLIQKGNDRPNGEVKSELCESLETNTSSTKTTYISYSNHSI
# Assay: rat mGluR8 modulators via GIRK flux, primary screen, cell-based, thallium flux, HTS (AID 488969)
# Conditions: HEK293 rat mGluR8, GIRK (G protein-gated inwardly rectifying potassium channel) thallium flux, FluoZin2; at 10 µM; stronger effect = higher value; submaximal glutamate (EC20) added with thallium
row,SMILES,z-score
1,COCCNC(=O)c1ccc(-n2c(SCc3cc(F)ccc3F)nc3ccccc3c2=O)cc1,-0.0902
2,COC(=O)CNc1nc(OC)nc(N(C)C)n1,0.391
3,CCN(CC)S(=O)(=O)c1cccc(-c2nnc(SC(C)C(N)=O)n2CCc2ccccc2)c1 (stereo not drawn),-0.152
4,Cc1ccc(NC2=C(Cl)C(=O)OC2NC(=O)c2ccccc2)cc1 (stereo not drawn),-0.201
5,CCc1ccc(-c2cc(C(=O)NN3CCOCC3)c3ccccc3n2)cc1,-0.195
6,N=c1sccn1CC(=O)Nc1ccc(S(=O)(=O)N2CCOCC2)cc1,2.19
7,CCOC(=O)c1c(NC(=O)c2noc3c2CCCC3)sc(C)c1C,-0.285
8,Cc1ccc(/C=N\NC(=O)c2cc([N+](=O)[O-])cc([N+](=O)[O-])c2)o1,4.57 (active)
9,CCC(c1nnnn1Cc1ccccc1)N(Cc1ccco1)Cc1cc2cc(OC)ccc2[nH]c1=O (stereo not drawn),-0.0441
10,CC(=O)NC(CC(=O)NC1CCCCCC1)c1ccccc1 (stereo not drawn),0.55
11,COC(=O)c1ccc(N2CCN(S(=O)(=O)c3ccccc3)CC2)c([N+](=O)[O-])c1,-0.111
12,O=C(NNC(=O)c1ccc(Cl)cc1Cl)c1ccncc1,0.97
13,CCOc1cccc(C(=O)Nc2ccc3oc(Cc4ccc(Cl)cc4)nc3c2)c1,-0.351
14,O=C(CSc1nnc(-c2cnccn2)n1Cc1ccco1)c1ccccc1,2.15
15,CC(C)OCCCn1c(=S)[nH]c2cc3c(cc2c1=O)OCO3,6.19 (active)
16,Cc1cccc(OCC(=O)Nc2sc3c(c2C#N)CCC3)c1,-0.312
17,CCn1c2ccccc2c2cc(NC(=O)CC(C)=O)ccc21,-0.32
18,COc1ccc(-n2c(COc3ccc4ccccc4c3)nnc2SCC(=O)NCc2ccco2)cc1,0.832
19,CSc1ccc(CCNC(=O)CSc2ccsc2[N+](=O)[O-])cc1,-0.173
20,O=C(O)C1CC(=O)N(Cc2cccs2)C1 (stereo not drawn),0.254
21,Cc1cc(CC(C)C)n(-c2nc3ccccc3c(=O)n2OCC(N)=O)n1,3.83 (active)
22,COc1cc2c(C)nc3onc(-c4ccccc4)c3c2cc1OC,-0.241
23,CCc1nnc(NS(=O)(=O)c2ccc(NC(=S)NC(=O)c3ccccc3)cc2)s1,5.21 (active)

row,SMILES,z-score
1,Cc1cc(NC(=O)COc2ccc(Cl)cc2Cl)n(-c2ccccc2)n1,12.2 (active)
2,CCOc1ccccc1Nc1nnc(C)c(=O)[nH]1,-0.155
3,Cc1nnc(NC(=O)CCSc2ccccc2)s1,2.67
4,Cc1cccc(C)c1NC(=S)NC(=O)CCc1ccccc1,1.73
5,COc1ccc(NC(=O)CN2CCCCC2)cc1,0.473
6,CN(C(=O)Nc1ccc(Cl)cc1Cl)[C@H]1c2cc(Br)ccc2OC[C@H]1CO,-0.211
7,CCNC(=O)CC1SC(=Nc2cccc(Cl)c2C)N(C)C1=O (stereo not drawn),0.271
8,O=C(/C=C/c1c(Cl)cccc1Cl)N1CCN(c2ncccn2)CC1,-0.303
9,O=C(CN1C(=O)c2ccccc2C1=O)N1CCN(c2ccccn2)CC1,-0.293
10,COc1ccc(NC(=O)Cn2nnc(-c3ccccc3F)n2)cc1Cl,0.202
11,Cc1ccc(S(=O)(=O)N2CCOCC2)cc1C(=O)OCC(=O)Nc1ccc2c(c1)OCO2,-0.412
12,Cc1[nH]n(-c2ccc(F)cc2)c(=O)c1/C=N/c1sc2c(c1C#N)CCCC2,13 (active)
13,Cc1cccc(/C(N)=N/OC(=O)c2ccc(Cl)cc2Cl)c1,-0.137
14,Cc1ccc(OC(=S)Nc2ccc(O)cc2)cc1,0.0849
15,Cc1cc2ccccc2n2c(SCC(=O)N3CCc4ccccc4C3)nnc12,0.115
16,O=c1[nH][nH]c(-c2ccccc2)c1C=Nc1ccccc1,-0.278
17,CSc1cccc(NC(=O)CN(c2cccc(C)c2)S(C)(=O)=O)c1,0.00929
18,FC(F)(F)c1cnc(NNC(=S)Nc2ccc(Cl)cc2)c(Cl)c1,6.35 (active)
19,Cc1ccc([N+](=O)[O-])cc1N/C=C/C(=O)c1ccco1,-0.039
20,FC(F)(F)c1cccc(NC(=S)NC2CCCC2)c1,1.26
21,Cc1ccc2c(Cl)cc(Cl)c(OCC(=O)Nc3cc(C)on3)c2n1,0.0628
22,COc1ccc(-c2cc(-c3ccccc3)c(C#N)c(SCC(=O)Nc3ncc(C)s3)n2)cc1,-0.161
23,CCn1c(=N)c(C(N)=O)cc2c(=O)n3cccc(C)c3nc21,-1.13

row,SMILES,z-score
1,COc1cc2cc3c(N)c(C(=O)Nc4sc(C)c(C)c4C#N)sc3nc2cc1OC,0.0438
2,Cc1ccccc1NC(=O)N(CCc1nc2ccccc2[nH]1)Cc1ccccc1,-0.292
3,CC(C)NC(=O)Cn1c(=O)cnc2ccccc21,0.171
4,O=S(=O)(NCc1ccccc1)c1ccc(Cl)cc1,2.77
5,CC1(C)CC(c2nc(-c3ccc(Br)cc3)cs2)CCS1 (stereo not drawn),2.26
6,O=C(O)C(Cc1c[nH]c2ccccc12)NS(=O)(=O)c1cccc2nsnc12 (stereo not drawn),0.00264
7,CCCCSc1nc(N)c(NC(=O)c2ccco2)c(=O)[nH]1,3.07 (active)
8,CCOc1ccc(N2C(=O)c3ccccc3C2=O)cc1,-1.29
9,C=C(C)CNC(=S)N/N=C(\C)c1ccc(OC)cc1,-1.56
10,CCOc1c2ccc(C(=O)NCc3ccc4c(c3)OCO4)cc2nn1CCOC,-0.276
11,Cc1ccccc1C(=O)NC(=S)Nc1sc2c(c1C#N)CCCC2,5.02 (active)
12,COC(=O)c1ccccc1NC(=S)NC(=O)c1ccccc1C,1.1
13,COc1cc(C2NC(=O)NC(O)(C(F)(F)F)C2C(=O)c2cccs2)ccc1O (stereo not drawn),-0.852
14,CCc1cc2c(=O)[nH]c(Cc3ccccc3)nc2s1,-0.371
15,COc1ccc(O)c(/C=N/n2c(-c3ccco3)csc2=Nc2cccnc2)c1,0.368
16,COc1ccc(OCc2nc(N)nc(Nc3ccccc3)n2)cc1,5.72 (active)
17,CC/C(C)=N/NC(=S)NCc1ccco1,0.0671
18,O=C(CCNC(=O)Cn1ccc2ccccc2c1=O)NCCc1ccccc1Cl,-0.0359
19,Fc1ccc(NC(=S)Nc2ccc(F)c(Cl)c2)cc1Cl,-0.0109
20,CCOC(=O)c1ccc(NC(=O)c2ccccc2[N+](=O)[O-])cc1,-0.169
21,Cc1ccc(C(=O)Nc2nnc(-c3ccco3)o2)cc1C,0.973
22,CCOC(=O)c1ccccc1NC(=O)Cc1ccccc1OC,-0.663
23,S=C1NC(c2ccccc2)=NCN1c1ccccc1,0.145

row,SMILES,z-score
1,CC12CCC(C(=O)N(c3ccccc3Cl)C1=O)C2(C)C (stereo not drawn),0.208
2,CN(C(=O)c1ccccn1)c1nnc(-c2cnccn2)s1,-0.729
3,CCOc1ccc(CNC(=O)C2CCCN(S(C)(=O)=O)C2)cc1OC (stereo not drawn),0.258
4,CCc1nc(N2CCN(S(=O)(=O)c3ccc(Br)cc3)CC2)c2c(C)c(C)sc2n1,-0.0531
5,Cc1ccc(-c2n[nH]c(=S)n2/N=C/c2cccs2)cc1,2.22
6,Cc1nn(Cc2ccc(Cl)cc2)c(C)c1NC(=O)C1CC=CCC1C(=O)O (stereo not drawn),-0.0201
7,COc1ccc(C(=O)NC(=S)NC(C)(C)C)cc1Br,0.436
8,O=C(Nc1nnc(-c2cccs2)o1)c1ccco1,-0.203
9,Cc1cccc(S(=O)(=O)NC(Cc2c[nH]c3ccccc23)C(=O)O)c1 (stereo not drawn),2.17
10,Cc1ccc(C(=O)N/C(=C\c2ccccc2)C(=O)OCc2ccccc2)cc1,-0.52
11,O=C1CCCN1c1ccc(S(=O)(=O)NCCc2ccc(Cl)cc2)cc1,0.203
12,COc1ccc(-c2cc(C#N)nc(N3CCN(c4ccccc4)CC3)n2)cc1,-0.103
13,Cc1ccc2c(CC(=O)OC(C)C(=O)NCc3ccc4c(c3)OCO4)coc2c1 (stereo not drawn),2.05
14,O=C(Cn1c(=O)n(Cc2ccccc2)c(=O)c2ccccc21)NCc1ccco1,-1.05
15,COc1cc2cc(C(N)=O)c(N)nc2cc1OC,-0.0702
16,O=C(Nc1nc(-c2ccccn2)cs1)c1ccc(Br)s1,12.3 (active)
17,COc1ccc(N2CCN(C(=O)c3cccc(N4C(=O)C5CC=CC(C)C5C4=O)c3)CC2)cc1 (stereo not drawn),-0.43
18,COC(=O)c1cc2sc(Cl)cc2n1Cc1nc(-c2cccc(C)c2)oc1C,-0.256
19,CC(=O)N1CCC(=NNc2ccc(S(=O)(=O)N3CCOCC3)cc2[N+](=O)[O-])CC1,0.476
20,O=C(NC(=S)NC1CCCCCCCCCCC1)c1cccnc1,-0.0629
21,CCCC(=O)OCCNc1cc(SCCC(=O)OC)c2nonc2c1[N+](=O)[O-],-0.658
22,Cc1ccccc1OCc1nnc(SCc2cc(=O)[nH]c3ccccc23)n1-c1ccccc1,0.00735
23,CCOC(=O)CSC1=C(C#N)C(=O)NC(c2ccc(OC)c(OC)c2)S1 (stereo not drawn),6.39 (active)

row,SMILES,z-score
1,CNc1ccc(Br)cc(C(=O)/C=C/c2ccc(OC)cc2OC)c1=O,-0.255
2,COc1nc(N2CCOCC2)nc(C)c1[N+](=O)[O-],-0.535
3,CCc1sc(C(=O)Nc2ccc(F)cc2C)cc1C,-0.0957
4,O=c1oc2c(CN3CCOCC3)c(O)ccc2c2c1CCC2,0.00993
5,CC1=CC(=Nc2c(C)n(C)n(-c3ccccc3)c2=O)C=C(C)C1=O,0.433
6,CCC1CCCCN1C(=O)CSc1nnc(-c2ccco2)o1 (stereo not drawn),11.1 (active)
7,CCc1ccc(-c2nn(-c3ccccc3)cc2C2SCC(=O)N2Cc2ccco2)cc1 (stereo not drawn),-0.102
8,COc1ccc(OC)c(C2C3=C(CCCC3=O)NC3=C2C(=O)CCC3)c1,-0.586
9,COc1ccc(OC)c(-c2cc(C(F)(F)F)c3c(n2)sc2c(O)cc(=O)[nH]c23)c1,-0.747
10,CCc1ccc(-c2nc(CN3CCC(C(=O)NCCN(CC)c4ccccc4)CC3)c(C)o2)cc1,1.17
11,CC1Oc2ccccc2N(CC(=O)NCC2CCCO2)C1=O (stereo not drawn),-0.413
12,Cn1nnnc1SCC(=O)Nc1nc(-c2ccccc2)c(-c2ccccc2)o1,-0.0372
13,O=C(Nc1nnc(-c2ccccc2)o1)c1cccc(N2C(=O)CCC2=O)c1,-0.326
14,Cc1ccc(C(=O)NC(C)c2ccc(F)cc2)cc1 (stereo not drawn),-0.249
15,CCC(C)c1ccccc1NC(=O)COC(=O)c1ccc2c(c1)S(=O)(=O)c1ccccc1C2=O (stereo not drawn),2.17
16,O=C(CCn1cccc1)NCc1ccc2c(c1)OCO2,-0.423
17,Brc1ccc2[nH]c3c(N4CCc5ccccc5C4)ncnc3c2c1,-0.00372
18,Cc1cccc(-n2c(C)cc(/C=N/O)c2C)c1,-0.205
19,COc1ccc(C(=O)NC(=S)Nc2ccccc2F)cc1,0.595
20,CCN(CC)C(=O)Oc1ccc2cc(Br)ccc2c1,0.935
21,CC12CC3CC(C)(C1)CC(CN1CCOCC1)(C3)C2,-0.06
